Rows were chosen to be rich in hits. Some 1.6% of all compounds tested hit in one or more screens of this group.
PrP UTR inh: suppresses PrP 5' UTR mRNA reporter expression | inhibition, % (no concentration beside the values) | AID 488862 | 340,000 tested, 0.35% active | cell-based PrP 5' UTR mRNA reporter, plate reader; in the data active = inhibition above about 52%; also: 0 = median of the neutral control wells
BH1578 lux ind: induces V. cholerae light production without autoinducers; 350,000 tested, 0.16% active; activation, % at 18.7 µM; V. cholerae BH1578 lux reporter, luminescence, 6 h; in the data active = activation mostly above about 9.7%, no sharp cut-off
SARS 3CLpro inh-1: SARS-CoV 3CLpro protease inhibition; 290,000 tested, 0.14% active; P0C6X7; AID 1706; recombinant SARS-CoV 3CLpro, quenched FRET peptide cleavage; inhibition, % at 6 µM; in the data active = inhibition above about 12%
PfHsp40 rescue: restores yeast growth despite PfHsp40 toxicity; growth rescue, % at 12.5 µM; AID 504582; 340,000 tested, 0.68% active; S. cerevisiae expressing PfHsp40, growth rescue, ATP luminescence; in the data active = growth rescue above about 28%, passing the limit was not always enough;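 also: yeast W303a lacking pdr1 and pdr3 grown in galactose medium; growth measured after three days at 30 °C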
PrPC surface inh: cell surface PrPC inhibition, primary TR-FRET screen; AID 720596; P04156; TR-FRET read-out; inhibition, % at 13.8 µM; 370,000 tested, 0.43% active; in the data active = inhibition above about 24%; also: 0% = median of the test wells and 100% = reference compound wells
PriA SSB inh: inhibitors of Klebsiella pneumoniae PriA binding to SSB C-terminal tail; 430,000 tested, 0.6% active; AID 1272365; inhibition, % at 33 µM; AlphaScreen SSBct-PriA binding, biotinylated peptide; in the data active = inhibition mostly above about 37%, no sharp cut-off; inactive = mostly below about 20%;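 also: plate controls were negative control peptide for no effect and reference peptide for full effect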
SARS 3CLpro inh-2: confirmation of SARS coronavirus 3C-like protease inhibitors; shares compounds with SARS 3CLpro inh-1; QFRET protease activity assay, 3CLpro; inhibition, % at 6 µM; 380 tested, 36% active; in the data active = inhibition above about 13%
An asterisk follows results filed as active.

CC(C)CC(=O)NC(c1ccccc1Cl)c1c(O)ccc2ccccc12 (stereo unspecified) was read as PrP UTR inh 7, BH1578 lux ind 0, SARS 3CLpro inh-1 13*, PfHsp40 rescue 2, PrPC surface inh 16, PriA SSB inh 4 and SARS 3CLpro inh-2 2.
CCOc1ccc(C(=O)NCCn2nc(-c3cccs3)ccc2=O)cc1 was read as PriA SSB inh -2.
For CCOC(=O)N1CCC(c2cc(=O)n3[nH]c(-c4ccccc4)cc3n2)CC1 the results were PrP UTR inh -4, BH1578 lux ind 0, SARS 3CLpro inh-1 0, PfHsp40 rescue 0, PrPC surface inh -1 and PriA SSB inh 7.
`Cc1cccc(Nc2nnc(SCC(=O)Nc3ncc(C(F)(F)F)cc3Cl)s2)c1C` gave PrP UTR inh -17, BH1578 lux ind inactive, SARS 3CLpro inh-1 13*, PfHsp40 rescue 3, PrPC surface inh -4, PriA SSB inh 3 and SARS 3CLpro inh-2 3.
Cc1cc(C)c(C)c(S(=O)(=O)Nc2ccc(C(=O)N3CCC(Cc4ccccc4)CC3)cc2)c1C was read as PriA SSB inh -17.
O=C(c1ccc(Br)cc1)c1cc(-c2ccccn2)c(N2CCOCC2)s1 was read as PrP UTR inh -14, BH1578 lux ind inactive, SARS 3CLpro inh-1 -1, PfHsp40 rescue 4, PrPC surface inh -12 and PriA SSB inh -5.
For O=C(NCCc1ccccc1)C(=O)NCC1OCCN1S(=O)(=O)c1ccc2c(c1)OCCO2 (stereo unspecified) the results were PrP UTR inh -16, BH1578 lux ind inactive, SARS 3CLpro inh-1 15*, PfHsp40 rescue 1, PrPC surface inh -2, PriA SSB inh -4 and SARS 3CLpro inh-2 0.
For CC(C)CNS(=O)(=O)c1ccc(CCC(=O)Nc2cc(Cl)ccc2Oc2ccccc2)cc1 the results were PrP UTR inh -24, BH1578 lux ind -1, SARS 3CLpro inh-1 12*, PfHsp40 rescue 0, PrPC surface inh -3, PriA SSB inh -2 and SARS 3CLpro inh-2 1.
For COC(=O)CC1COc2ccccc2N1C(=O)/C=C/c1ccccc1 (stereo unspecified) the results were PrP UTR inh 0, BH1578 lux ind -2, SARS 3CLpro inh-1 46*, PfHsp40 rescue 1, PrPC surface inh 6, PriA SSB inh -10 and SARS 3CLpro inh-2 -1.
Screening CCOc1ccc2nc(N(CCCn3ccnc3)C(=O)COc3ccccc3)sc2c1 returned PriA SSB inh 31.
Screening CCCCOc1ccc(CONS(=O)(=O)c2ccc(NC(C)=O)cc2)cc1Cl returned PrP UTR inh -8, BH1578 lux ind inactive, SARS 3CLpro inh-1 19*, PfHsp40 rescue 5, PrPC surface inh 6, PriA SSB inh -8 and SARS 3CLpro inh-2 8.
`Nc1cc2nn(-c3ccccc3)nc2cc1Cl` gave PrP UTR inh -167, BH1578 lux ind inactive, SARS 3CLpro inh-1 12*, PfHsp40 rescue 1, PrPC surface inh 1, PriA SSB inh -5 and SARS 3CLpro inh-2 -4.
`Cc1ccc(-n2c(Cc3cccn3C)nnc2SCC(=O)Nc2ccc3c(c2)OCO3)cc1` gave PrP UTR inh -13, BH1578 lux ind 0, SARS 3CLpro inh-1 14*, PfHsp40 rescue 0, PrPC surface inh 16, PriA SSB inh 39* and SARS 3CLpro inh-2 2.
`O=C(N/N=C\c1c(O)ccc2ccccc12)c1cncc(Br)c1` gave PrP UTR inh 33, BH1578 lux ind 28, SARS 3CLpro inh-1 29*, PfHsp40 rescue 7, PrPC surface inh -1 and SARS 3CLpro inh-2 26*.
`CN(C)c1ccc(/C=N\NC(=O)CNC(=O)c2ccccc2Cl)cc1` gave PriA SSB inh -6.
For O=S1(=O)CC(N2CCCC2)CN1C1CCCCC1 (stereo unspecified) the results were PrPC surface inh -6.
COc1ccc(NC(=O)Cn2nc(-c3ccc(F)cc3)c3sc(C)nc3c2=O)cc1 was read as PriA SSB inh -7.
Cc1cc(NC(=O)Nc2cccc(Cl)c2)n(-c2ccccc2)n1 was read as PrP UTR inh -23, BH1578 lux ind inactive, SARS 3CLpro inh-1 6, PfHsp40 rescue -1, PrPC surface inh 6 and PriA SSB inh -8.
Screening CC(C)C[C@H](NC(=O)c1[nH]cnc1C(=O)N[C@@H](Cc1ccccc1)C(=O)OCc1ccccc1)C(=O)OC(C)(C)C returned PrP UTR inh -16, BH1578 lux ind 1, SARS 3CLpro inh-1 13*, PfHsp40 rescue -1, PrPC surface inh 7, PriA SSB inh -1 and SARS 3CLpro inh-2 6.
Screening Cc1cc(C)c(S(=O)(=O)/N=C2\C=C(Nc3ccc(C(=O)O)cc3)C(=O)c3ccccc32)c(C)c1 returned PrP UTR inh -42, BH1578 lux ind 0, SARS 3CLpro inh-1 13*, PfHsp40 rescue inconclusive, PrPC surface inh -38 and SARS 3CLpro inh-2 7.
COc1ccc(/C(N)=N/OC(=O)CSc2ccccc2)cc1OC was read as PrP UTR inh -13, BH1578 lux ind inactive, SARS 3CLpro inh-1 13*, PfHsp40 rescue 0, PrPC surface inh 0 and SARS 3CLpro inh-2 -1.
For Cc1ccc(C(=O)NC(=C(Cl)Cl)S(=O)(=O)c2ccccc2)cc1 the results were PrP UTR inh -16, BH1578 lux ind 0, SARS 3CLpro inh-1 21*, PfHsp40 rescue 2, PrPC surface inh 6, PriA SSB inh -1 and SARS 3CLpro inh-2 28*.
Screening Oc1c(Cl)c(Cl)c(O)c(Cl)c1Cl returned PriA SSB inh 11.
For Cc1ccc(C2=NN(C(=O)CCl)C(c3cccs3)C2)o1 (stereo unspecified) the results were PrP UTR inh -16, BH1578 lux ind inactive, SARS 3CLpro inh-1 14*, PfHsp40 rescue 1, PrPC surface inh -9, PriA SSB inh 2 and SARS 3CLpro inh-2 59*.
`Cc1ccc(C)c(S(=O)(=O)N2CCN(C(=O)c3ccc(N4CCCC4)c([N+](=O)[O-])c3)CC2)c1` gave PrP UTR inh -8, BH1578 lux ind -1, SARS 3CLpro inh-1 13*, PfHsp40 rescue 2, PrPC surface inh -3, PriA SSB inh 36 and SARS 3CLpro inh-2 5.
For Cc1noc(C)c1C(=O)N1CCC(Oc2ncccc2Cl)CC1 the results were PriA SSB inh 0.
Screening Cn1c(C2CC(=O)N(c3cccc(C(F)(F)F)c3)C2)nc2ccccc21 (stereo unspecified) returned PriA SSB inh -13.
Screening CC(C)CNC(=O)c1ccc2c(=O)nc3c(-c4cccc(C(F)(F)F)c4)n[nH]n3c2c1 returned PriA SSB inh -3.

Assay outcomes from PubChem BioAssay.
